According to PubChem BioAssay (Tox21):
Records with an inconclusive call do not appear. Calls of active or inactive are those of the source. Unless noted, calls follow the shape of the full dose curve.

Key:
[1] = Nuclear factor erythroid 2-related factor 2/antioxidant responsive element (Nrf2/ARE) small molecule agonists: qHTS cell viability counter screen in human keratinocytes (AID 1919968; active = well fitted curve in the direction sought with a large enough effect in the repeat runs; an effect the other way counts as inactive or inconclusive; also: nearly all actives have a fitted effect of over 55% in size; also: potency is read from the fitted curve at half-maximal effect)
How it was run: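 HaCaT ARE reporter line, 1,500 cells/well; 5 h settle, 37 C/5% CO2; cpd in DMSO pinned; 23 h exposure; CellTiter-Fluor, 1 h; fluorescence.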

[2] = Nuclear factor erythroid 2-related factor 2/antioxidant responsive element (Nrf2/ARE) small molecule agonists: luciferase reporter gene qHTS assay in human keratinocytes (AID 1919969); also: nearly all actives have a fitted effect of over 35% in size; also: potency is read from the fitted curve at half-maximal effect
[3] = target: Gonadotropin-releasing hormone receptor (Homo sapiens) (UniProt P30968); assay: Human gonadotropin-releasing hormone receptor (GnRHR) small molecule agonists, calcium flux assay in GnRHR-HEK293 cells (AID 1920063); also: nearly all actives have a fitted effect of over 35% in size
Gonadotropin-releasing hormone receptor (Homo sapiens), sequence (P30968 whole entry, looked up): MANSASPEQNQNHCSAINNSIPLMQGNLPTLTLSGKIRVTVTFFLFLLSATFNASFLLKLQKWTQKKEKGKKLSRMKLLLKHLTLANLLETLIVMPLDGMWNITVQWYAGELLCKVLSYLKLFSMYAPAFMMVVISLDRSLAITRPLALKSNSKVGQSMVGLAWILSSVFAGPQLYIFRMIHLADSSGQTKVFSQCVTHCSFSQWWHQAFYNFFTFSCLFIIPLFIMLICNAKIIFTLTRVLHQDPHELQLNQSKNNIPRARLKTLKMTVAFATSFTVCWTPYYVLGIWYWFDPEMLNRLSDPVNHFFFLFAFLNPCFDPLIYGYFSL
How it was run: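 GnRHR-HEK293, 1500 cells/well, 18 h 37 C/5% CO2; Ca dye 1 h 37 C; cpd pinned (DMSO), agonist mode; kinetic FL 480/540, 3 min, 1 s reads; 15 conc, n=3.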

[4] = target: KiSS-1 receptor (Homo sapiens) (UniProt Q969F8); assay: Human kisspeptin (KISS1R) small molecule agonists, calcium flux assay in KISS1R-HEK293 cells (AID 1920064; active = well fitted curve in the direction sought with a large enough effect in the repeat runs; an effect the other way counts as inactive or inconclusive)
KiSS-1 receptor (Homo sapiens), sequence (Q969F8 whole entry, looked up): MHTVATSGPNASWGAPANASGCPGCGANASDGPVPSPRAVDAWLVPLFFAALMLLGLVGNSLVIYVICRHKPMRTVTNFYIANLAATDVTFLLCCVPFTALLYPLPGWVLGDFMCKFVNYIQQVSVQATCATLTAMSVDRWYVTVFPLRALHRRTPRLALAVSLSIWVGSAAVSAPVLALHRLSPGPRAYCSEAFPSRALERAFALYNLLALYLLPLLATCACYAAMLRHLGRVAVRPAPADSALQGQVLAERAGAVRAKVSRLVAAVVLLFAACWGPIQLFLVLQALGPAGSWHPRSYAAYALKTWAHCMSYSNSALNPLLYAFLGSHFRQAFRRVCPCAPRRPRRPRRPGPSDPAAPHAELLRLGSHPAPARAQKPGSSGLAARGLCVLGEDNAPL
How it was run: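 Stable human KISS1R HEK293 line; 18 h plating, 37 C/5% CO2; calcium dye 1 h 37 C; compound pin transfer; kinetic fluorescence Ex/Em 480/540, 3 min.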

[5] = G protein-coupled receptor (GPCR) small molecule agonists, calcium flux assay: HEK293 wild type cell line counter screen (AID 1920065)
How it was run: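 Kinetic fluorescence at Ex/Em 480/540, recorded every second over 3 min, served as the read-out after compound addition. Each compound was tested at 15 concentrations in triplicate on cells pre-loaded with calcium dye for 1 h.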

[6] = p53 small molecule agonists, cell-based qHTS assay with human liver microsomes (AID 1963577)
How it was run: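 Compounds act here after metabolic activation: human liver microsomes and NADPH, both at 0.5 mg/mL final, were co-added to p53RE-bla cells. Incubation ran 16 h at 37 C, followed by LiveBLAzer detection.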

[7] = p53 small molecule agonists, cell-based qHTS assay with rat liver microsomes (AID 1963578)
How it was run: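 Read-out is beta-lactamase reporter fluorescence (LiveBLAzer, 2 h, room temperature, dark) in p53RE-bla cells treated 16 h at 37 C with compound, rat liver microsomes and NADPH, both 0.5 mg/mL final.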

[8] = p53 small molecule agonists, cell-based qHTS assay with human liver microsomes: qHTS cell viability counter screen (AID 1963579); also: nearly all actives have a fitted effect of over 45% in size
How it was run: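 Cells carrying the p53 response-element beta-lactamase reporter are treated for 16 h at 37 C with test compounds in the presence of human liver microsomes and NADPH (both 0.5 mg/mL final); ATP-based CellTiter-Glo luminescence then reports viability.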

[9] = p53 small molecule agonists, cell-based qHTS assay with rat liver microsomes: qHTS cell viability counter screen (AID 1963580); also: nearly all actives have a fitted effect of over 45% in size
How it was run: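 In HCT-116 cells carrying a p53 response element-bla reporter, compounds were metabolically activated in situ by rat liver microsomes with NADPH over 16 h. Cell ATP content then served as the cytotoxicity measure.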

[10] = p53 small molecule agonists, cell-based qHTS assay: qHTS cell viability counter screen (AID 1963581); also: nearly all actives have a fitted effect of over 45% in size
How it was run: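 HCT-116 p53RE-bla cells, 4,000/well, plated 5 h before compound pin transfer; 16 h at 37 C; bla substrate 2 h RT; then CellTiter-Glo, 30 min RT, luminescence.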

[11] = p53 small molecule agonists, cell-based qHTS assay (AID 1963582; active = well fitted activation curve with a large enough effect in the signal ratio in the repeat runs, not every such curve was filed as active; the % refers to the signal ratio)
How it was run: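 Reporter line: p53RE-bla. Pre-incubation 5 h, 37 C, 5% CO2; compound (DMSO, pin tool) 16 h, 37 C; B/G FRET substrate 2 h RT; fluorescence intensity read.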

[12] = target: 5-hydroxytryptamine receptor 2A (Homo sapiens) (UniProt P28223); assay: 5-hydroxytryptamine receptor 2A (HTR2A) small molecule antagonists, cell-based qHTS assay (AID 1963586); also: nearly all actives have a fitted effect of over 45% in size
5-hydroxytryptamine receptor 2A (Homo sapiens), sequence (P28223 whole entry, looked up): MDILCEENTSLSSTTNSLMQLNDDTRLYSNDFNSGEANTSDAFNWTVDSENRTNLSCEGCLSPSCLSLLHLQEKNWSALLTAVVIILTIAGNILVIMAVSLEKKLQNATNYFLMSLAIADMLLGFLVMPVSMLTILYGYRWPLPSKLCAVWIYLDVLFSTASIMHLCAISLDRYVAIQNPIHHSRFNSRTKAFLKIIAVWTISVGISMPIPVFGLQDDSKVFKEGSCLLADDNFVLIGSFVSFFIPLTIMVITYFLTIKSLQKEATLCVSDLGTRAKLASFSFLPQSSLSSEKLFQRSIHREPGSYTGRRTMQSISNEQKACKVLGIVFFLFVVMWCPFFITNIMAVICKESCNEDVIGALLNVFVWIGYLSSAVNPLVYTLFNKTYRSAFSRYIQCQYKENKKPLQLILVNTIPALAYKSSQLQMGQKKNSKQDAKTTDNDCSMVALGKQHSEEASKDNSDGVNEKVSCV
How it was run: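 Antagonist-mode intracellular calcium assay: DOI (4 nM) added after 5 min compound pre-incubation at room temperature to dye-loaded HTR2A-CHO cells. Fluorescence followed for 3 min, sampled every second.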

[13] = target: 5-hydroxytryptamine receptor 2A (Homo sapiens) (UniProt P28223); assay: 5-hydroxytryptamine receptor 2A (HTR2A) small molecule agonists, cell-based qHTS assay (AID 1963587); also: nearly all actives have a fitted effect of over 30% in size
How it was run: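 HTR2A-CHO cells, plated 18 h at 37 C/5% CO2, dye-loaded 1 h at 37 C; compounds in DMSO added by pin tool (agonist mode). Intracellular calcium flux read as kinetic fluorescence on FDSS over 2 min at 1 s intervals.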

[14] = target: Muscarinic acetylcholine receptor M1 (Homo sapiens) (UniProt P11229); assay: Cholinergic receptor muscarinic 1 (CHRM1) small molecule antagonists, cell-based qHTS assay (AID 1963588); also: nearly all actives have a fitted effect of over 40% in size; also: potency is read from the fitted curve at half-maximal effect
Muscarinic acetylcholine receptor M1 (Homo sapiens), sequence (P11229 whole entry, looked up): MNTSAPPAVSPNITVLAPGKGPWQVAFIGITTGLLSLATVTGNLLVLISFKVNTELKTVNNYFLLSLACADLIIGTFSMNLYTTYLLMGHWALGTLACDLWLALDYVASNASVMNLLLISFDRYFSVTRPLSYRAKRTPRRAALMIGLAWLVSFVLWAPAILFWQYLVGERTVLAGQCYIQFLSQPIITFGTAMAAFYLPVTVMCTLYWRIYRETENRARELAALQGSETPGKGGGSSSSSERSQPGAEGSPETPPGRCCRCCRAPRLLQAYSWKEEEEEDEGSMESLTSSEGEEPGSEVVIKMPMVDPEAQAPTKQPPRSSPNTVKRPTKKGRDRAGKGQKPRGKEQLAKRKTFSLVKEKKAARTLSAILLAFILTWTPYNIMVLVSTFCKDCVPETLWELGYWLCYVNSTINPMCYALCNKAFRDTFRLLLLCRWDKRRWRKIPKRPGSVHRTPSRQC
How it was run: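 CHRM1-CHO calcium-flux assay, antagonist mode. Cells were seeded 18 h, dye-loaded 1 h at 37 C and given compound for 5 min at RT, then acetylcholine was added at 50nM. FDSS fluorescence was read 3 min; 15 concentrations, three runs.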

[15] = target: Muscarinic acetylcholine receptor M1 (Homo sapiens) (UniProt P11229); assay: Cholinergic receptor muscarinic 1 (CHRM1) small molecule agonists, cell-based qHTS assay (AID 1963589); also: nearly all actives have a fitted effect of over 35% in size
How it was run: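 Human M1 in stable CHO line; 18 h plating, 1 h dye load 37 C; cpd added (agonist mode); Ca2+ fluorescence kinetic read, 1 s intervals; 15 conc, 3 runs.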

[16] = cAMP Responsive Elements (CRE) small molecule agonists, cell-based qHTS assay (AID 1963590)
How it was run: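 HEK 293T CRE-bla, 2,000 cells/well, 18 h preincubation 37 C/5% CO2; cpds (DMSO) pinned, 3 h; LiveBLAzer B/G FRET substrate, 2 h RT.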

[17] = cAMP Responsive Elements (CRE) small molecule antagonists, cell-based qHTS assay (AID 1963591; active = well fitted inhibition curve with a large enough effect in the signal ratio in the repeat runs, not every such curve was filed as active; the % refers to the signal ratio)
How it was run: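 Beta-lactamase reporter read by FRET substrate (LiveBLAzer B/G) after 2 h at room temperature. CRE-bla HEK293T cells had received compound plus 0.25 uM (final) NKH477 for 3 h at 37 °C.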

[18] = target: D(2) dopamine receptor (Homo sapiens) (UniProt P14416); assay: Dopamine D2 receptor (DRD2) small molecule agonists, cell-based qHTS assay (AID 1963594); also: nearly all actives have a fitted effect of over 35% in size
D(2) dopamine receptor (Homo sapiens), sequence (P14416 whole entry, looked up): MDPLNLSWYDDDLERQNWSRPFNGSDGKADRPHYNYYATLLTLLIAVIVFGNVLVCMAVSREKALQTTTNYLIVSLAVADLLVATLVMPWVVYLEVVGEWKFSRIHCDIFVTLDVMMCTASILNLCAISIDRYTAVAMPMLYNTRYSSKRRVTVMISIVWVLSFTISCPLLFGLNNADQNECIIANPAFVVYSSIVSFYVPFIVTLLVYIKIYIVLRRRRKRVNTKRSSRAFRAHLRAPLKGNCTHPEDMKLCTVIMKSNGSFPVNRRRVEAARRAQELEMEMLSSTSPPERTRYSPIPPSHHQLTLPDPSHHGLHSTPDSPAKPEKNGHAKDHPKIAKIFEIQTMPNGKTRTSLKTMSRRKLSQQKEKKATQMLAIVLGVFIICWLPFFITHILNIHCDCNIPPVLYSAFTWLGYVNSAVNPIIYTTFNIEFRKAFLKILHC
How it was run: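 HEK293 cells stably expressing DRD2 were cultured 24 h at 37 C, then given Ro20-1724 (0.1 mM final) and compounds for 10 min at room temperature. NKH477 (200nM) was then added for 30 min. cAMP was read by HTRF.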

[19] = target: D(2) dopamine receptor (Homo sapiens) (UniProt P14416); assay: Dopamine D2 receptor (DRD2) small molecule antagonists, cell-based qHTS assay (AID 1963595; active = well fitted inhibition curve with a large enough effect in the signal ratio in the repeat runs, with a control signal flat; the % refers to the signal ratio)
How it was run: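 In this cell-based antagonist screen, compounds act for 10 min at room temperature before a 30 min challenge with 12 nM quinpirole and 200 nM NKH477. cAMP is quantified by HTRF competition in DRD2-HEK293 cells containing 0.1 mM Ro20-1724.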

[20] = target: Beta-2 adrenergic receptor (Homo sapiens) (UniProt P07550); assay: Adrenergic beta2 receptor (ADRB2) small molecule antagonists, cell-based qHTS assay (AID 1963592); also: series mostly up to about 92 µM; nearly all actives have a fitted effect of over 50% in size
Beta-2 adrenergic receptor (Homo sapiens), sequence (P07550 whole entry, looked up): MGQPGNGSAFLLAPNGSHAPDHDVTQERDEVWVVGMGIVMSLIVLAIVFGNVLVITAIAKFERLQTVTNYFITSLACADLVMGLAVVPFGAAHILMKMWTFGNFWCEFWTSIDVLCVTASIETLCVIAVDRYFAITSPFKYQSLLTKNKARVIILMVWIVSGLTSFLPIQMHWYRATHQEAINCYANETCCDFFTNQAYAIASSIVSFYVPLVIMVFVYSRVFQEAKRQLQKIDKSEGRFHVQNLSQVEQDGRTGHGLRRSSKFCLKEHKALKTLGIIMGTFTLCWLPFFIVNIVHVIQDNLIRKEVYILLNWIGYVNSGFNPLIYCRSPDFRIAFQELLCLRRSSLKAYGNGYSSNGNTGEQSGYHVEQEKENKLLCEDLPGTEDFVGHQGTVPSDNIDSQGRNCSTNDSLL
How it was run: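 Cells (CHO, stable ADRB2 overexpression) incubated 18-20hr at 37C; compounds added from DMSO; agonist mix (1nM isoproterenol, 100uM IBMX, 25uM Ro-20-1724) added; 0.5hr RT; d2-cAMP and anti-cAMP-cryptate added; 1hr RT; 665/615 nm read.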

Measured: Potency

c1ccc(CNc2ncnc3nc[nH]c23)cc1
not listed: [20]
inactive: all other assays above

Cc1cc(=O)[nH]c(=O)[nH]1
not listed: [19] | [20]
inactive: all other assays above

Oc1ccc(Cl)c2cccnc12
active: [1] 531 nM | [2] 668 nM
not listed: [17]
inactive: all other assays above

O=C(O)c1ccccc1Cl
not listed: [17]
inactive: all other assays above

CCOC(=O)CCC(=O)OCC
not listed: [17] | [19]
inactive: all other assays above

COc1cc(C(=O)NCCCCCC(=O)O)cc(OC)c1OC
not listed: [18]
inactive: all other assays above

N#CC1(N)CCCCC1
not listed: [20]
inactive: all other assays above

N#CCc1ccc(Cl)cc1Cl
not listed: [18] | [20]
inactive: all other assays above

C=CC(=O)OCCCl
not listed: [20]
inactive: all other assays above

CCNC(=O)C1CC(C)CCC1C(C)C (stereo unspecified)
not listed: [17]
inactive: all other assays above

CCC(C)c1nccnc1OC (stereo unspecified)
not listed: [20]
inactive: all other assays above

CCCCCO
not listed: [20]
inactive: all other assays above

COc1c(N2C[C@@H]3CCCN[C@@H]3C2)c(F)cc2c(=O)c(C(=O)O)cn(C3CC3)c12
active: [14] 6500 nM
not listed: [18] | [20]
inactive: all other assays above

O=C(O)c1cccc(C(=O)O)n1
not listed: [18] | [20]
inactive: all other assays above

CCc1cc(S(=O)(=O)O)c2cc(C(C)C)cccc1-2
not listed: [20]
inactive: all other assays above

Cc1cc(S(=O)(=O)O)c(N)cc1Cl
not listed: [17]
inactive: all other assays above

Cc1ccc2cccnc2c1
not listed: [17]
inactive: all other assays above

CCCCCCOC(=O)C(C)C
not listed: [17]
inactive: all other assays above

O=C(O)c1cccc(C(=O)O)c1C(=O)O
not listed: [17]
inactive: all other assays above
